Drawing on PubChem BioAssay (NCATS), this text covers Potency for 30 molecules.

Results filed as inconclusive are left out. A call without a number means that no potency is given here. Activity calls are given as the source filed them. Calls follow the shape of the dose curve; as a rule, active = well fitted curve in the direction sought with a large enough effect; inconclusive = small, poorly fitted or top-dose-only effect, or another doubt; inactive = no such curve, though single readings can be large; an effect the other way counts as inactive or inconclusive.

Chain of Calcium and integrin-binding protein 1 (Homo sapiens) (Q99828 whole entry, looked up): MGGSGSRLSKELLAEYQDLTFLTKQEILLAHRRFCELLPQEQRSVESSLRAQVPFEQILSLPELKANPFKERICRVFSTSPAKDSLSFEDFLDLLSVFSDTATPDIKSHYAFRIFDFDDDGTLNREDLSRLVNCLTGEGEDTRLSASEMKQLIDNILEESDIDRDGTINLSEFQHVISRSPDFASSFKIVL

The target in one experiment is Cytochrome P450 3A4 (Homo sapiens) (UniProt P08684). As to the kind of experiment: qHTS Assay for Activators of Cytochrome P450 3A4 (AID 885). Also: nearly all actives have a fitted effect of over 65% in size. The conditions noted are these: recombinant CYP3A4, Luciferin-PPXE luminescence, 60 min; series mostly up to 57.1 µM. Put shortly: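 Human CYP3A4 (20 nM) with Luciferin-PPXE at 25 uM (its KM) in 200 mM KPO4; 10 min compound preincubation, then NADPH regeneration and 60 min reaction at RT. Luciferin read by luminescence; normalized to 57 uM ketoconazole full inhibition.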
Chain of Cytochrome P450 3A4 (Homo sapiens) (P08684 whole entry, looked up): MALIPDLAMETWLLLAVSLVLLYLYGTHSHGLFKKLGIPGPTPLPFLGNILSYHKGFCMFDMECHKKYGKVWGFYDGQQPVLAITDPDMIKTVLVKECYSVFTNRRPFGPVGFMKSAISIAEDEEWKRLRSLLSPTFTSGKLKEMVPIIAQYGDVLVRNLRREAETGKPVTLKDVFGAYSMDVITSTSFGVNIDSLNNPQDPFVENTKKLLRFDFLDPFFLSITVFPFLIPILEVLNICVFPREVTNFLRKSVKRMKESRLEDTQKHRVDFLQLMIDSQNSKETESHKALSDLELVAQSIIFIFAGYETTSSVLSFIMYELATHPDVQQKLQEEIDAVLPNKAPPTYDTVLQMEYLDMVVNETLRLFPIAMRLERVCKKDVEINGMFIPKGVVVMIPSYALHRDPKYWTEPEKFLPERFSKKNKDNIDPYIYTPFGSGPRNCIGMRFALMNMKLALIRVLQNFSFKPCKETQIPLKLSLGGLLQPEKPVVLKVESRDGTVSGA
In the case of `CCN(CC)CCn1c(-c2ccccc2)nc2c(NCc3ccccc3)nc(C)nc21`, the Potency entry is “inactive”.

With `CCN1CCCC1Cn1c(-c2ccccc2)nc2c(NCc3ccccc3)nc(C)nc21` (stereo not given), the Potency entry was “inactive”.

Turning to `CCN1CCCC1Cn1c(-c2ccccc2)nc2c(NC3CCCCC3)nc(C)nc21` (stereo not given), the Potency result was “inactive”.

As to `CCCn1c(-c2ccc(F)cc2)nc2c(N3CCN(Cc4nc(OC)cc(OC)n4)CC3)nc(C)nc21`, the Potency result was “inactive”.

`CCN1CCCC1Cn1c(-c2ccccc2)nc2c(NCCOC)nc(C)nc21` (stereo not given): the Potency result is “inactive”.

In the case of `CCCn1c(-c2ccc(F)cc2)nc2c(N3CCN(CCn4ccnc4)CC3)nc(C)nc21`, the Potency entry was “inactive”.

For the molecule `CCCn1c(-c2ccc(F)cc2)nc2c(NCCCCN3CCCC3)nc(C)nc21`, the Potency result was “inactive”.

Turning to `Cc1nc(NCc2ccccc2)c2nc(-c3ccccc3)n(CCN3CCCCC3)c2n1`, the Potency result is “inactive”.

For `Cc1nc(N2CCOCC2)c2nc(-c3ccccc3)n(CCN3CCCCC3)c2n1`, the Potency result was “inactive”.

In the case of `Cc1nc(NCc2ccccc2)c2nc(-c3ccccc3)n(CCCN(C)C)c2n1`, the Potency entry was “inactive”.

Turning to `CCCCNc1nc(C)nc2c1nc(-c1ccccc1)n2CCN1CCCCC1`, the Potency result was “inactive”.

For the molecule `Cc1nc(NCc2ccccc2)c2nc(-c3ccccc3)n(C3CCN(Cc4ccccc4)C3)c2n1` (stereo not given), the Potency result is “inactive”.

Take `COCCNc1nc(C)nc2c1nc(-c1ccccc1)n2C1CCN(Cc2ccccc2)C1` (stereo not given): the Potency entry was “inactive”.

Turning to `CCCn1c(-c2ccc(F)cc2)nc2c(NC3CCN(Cc4ccccc4)C3)nc(C)nc21` (stereo not given), the Potency result was “inactive”.

For `CCCCNc1nc(C)nc2c1nc(-c1ccccc1)n2CC(C)(C)CN(C)C`, the Potency result was “inactive”.

`Cc1nc(NCc2ccccc2)c2nc(-c3ccccc3)n(CCCN3CCCCC3C)c2n1` (stereo not given): the Potency result was “inactive”.

With `Cc1nc(NC2CCCCC2)c2nc(-c3ccccc3)n(CCN3CCCCC3)c2n1`, the Potency entry is “inactive”.

For `CCCCNc1nc(C)nc2c1nc(-c1ccccc1)n2CCCN1CCCCC1C` (stereo not given), the Potency result is “inactive”.

Regarding `CCCn1c(-c2ccc(F)cc2)nc2c(N3CCCN(Cc4ccccc4)CC3)nc(C)nc21`, the Potency entry was “inactive”.

Take `CCCCNc1nc(C)nc2c1nc(-c1ccccc1)n2C1CCN(Cc2ccccc2)C1` (stereo not given): the Potency entry was “inactive”.

`Cc1nc(NCc2ccccc2)c2nc(-c3ccccc3)n(CC(C)(C)CN(C)C)c2n1`: the Potency result was “inactive”.

The next experiment addresses Calcium and integrin-binding protein 1 (Homo sapiens) (UniProt Q99828). In words: Primary qHTS for Identification of Calcium Integrin Binding Protein 1 (CIB1) Competitor (AID 1508620).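 Also: GST tagged CIB1 binding a fluorescein labelled alphaIIb integrin peptide tracer; top concentration of the series differs between compounds.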 To be noted: CIB1-GST / FITC-alphaIIb peptide fluorescence polarization; series mostly up to 114 µM. Put shortly:
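Fluorescence polarization competition: CIB1-GST (1 uM final) preincubated with compound 15 min at room temperature, then FITC-labeled alphaIIb peptide (100 nM final) added for another 15 min. Polarization read at Ex 480/Em 540.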
As to `CCN(CC)CCn1c(-c2ccccc2)nc2c(NCc3ccccc3)nc(C)nc21`, the Potency result is “inactive”.

On to `CCN1CCCC1Cn1c(-c2ccccc2)nc2c(NCc3ccccc3)nc(C)nc21` (stereo not given), for which the Potency result is “inactive”.

Consider `CCN1CCCC1Cn1c(-c2ccccc2)nc2c(NC3CCCCC3)nc(C)nc21` (stereo not given), for which the Potency result is “inactive”.

For `CCCn1c(-c2ccc(F)cc2)nc2c(N3CCN(Cc4nc(OC)cc(OC)n4)CC3)nc(C)nc21`, the Potency result was “inactive”.

With `CCN1CCCC1Cn1c(-c2ccccc2)nc2c(NCCOC)nc(C)nc21` (stereo not given), the Potency result is “inactive”.

With `CCCn1c(-c2ccc(F)cc2)nc2c(N3CCN(CCn4ccnc4)CC3)nc(C)nc21`, the Potency entry was “inactive”.

As to `CCCn1c(-c2ccc(F)cc2)nc2c(NCCCCN3CCCC3)nc(C)nc21`, the Potency result is “inactive”.

With `Cc1nc(NCc2ccccc2)c2nc(-c3ccccc3)n(CCN3CCCCC3)c2n1`, the Potency entry was “inactive”.

Regarding `CCCn1c(C)nc2c(NCCCCN(C)C)nc(C)nc21`, the Potency entry is “inactive”.

As for `Cc1nc(N2CCOCC2)c2nc(-c3ccccc3)n(CCN3CCCCC3)c2n1`, the Potency result is “inactive”.

Consider `CCCn1c(-c2ccc(F)cc2)nc2c(NC3CCN(Cc4ccccc4)CC3)nc(C)nc21`, for which the Potency result is “inactive”.

Regarding `CCN(CC)CCCCn1c(-c2ccccc2)nc2c(NCCOC)nc(C)nc21`, the Potency entry was “inactive”.

Take `CCCn1c(C)nc2c(NCCN3CCCCC3)nc(C)nc21`: the Potency result is “inactive”.

For `CCN(CC)CCCn1c(-c2ccccc2)nc2c(NCCOC)nc(C)nc21`, the Potency result is “inactive”.

On to `Cc1nc(NCc2ccccc2)c2nc(-c3ccccc3)n(CCCN(C)C)c2n1`, for which the Potency entry is “inactive”.

As to `Cc1nc(N2CCOCC2)c2nc(-c3ccccc3)n(CC3CCN(C)CC3)c2n1`, the Potency entry is “inactive”.

On to `CCCCNc1nc(C)nc2c1nc(-c1ccccc1)n2CCN1CCCCC1`, for which the Potency entry is “inactive”.

As for `Cc1nc(NCc2ccccc2)c2nc(-c3ccccc3)n(C3CCN(Cc4ccccc4)C3)c2n1` (stereo not given), the Potency result was “inactive”.

Turning to `Cc1nc(NCc2ccccc2)c2nc(-c3ccccc3)n(CC3CCN(C)CC3)c2n1`, the Potency result was “inactive”.

Regarding `COCCNc1nc(C)nc2c1nc(-c1ccccc1)n2C1CCN(Cc2ccccc2)C1` (stereo not given), the Potency entry was “inactive”.

As for `CCCn1c(-c2ccc(F)cc2)nc2c(NC3CCN(Cc4ccccc4)C3)nc(C)nc21` (stereo not given), the Potency result was “inactive”.

Regarding `CCCn1c(C)nc2c(N(C)CCN(C)C)nc(C)nc21`, the Potency entry is “inactive”.

`CCCCNc1nc(C)nc2c1nc(-c1ccccc1)n2CC(C)(C)CN(C)C`: the Potency entry was “inactive”.

For `CCN(CC)CCn1c(-c2ccccc2)nc2c(N3CCOCC3)nc(C)nc21`, the Potency entry was “inactive”.
